# Counter-ions that a name gives are not always drawn.
# Tested on: Saccharomyces cerevisiae BY4741 SeMeCo community
# Assay: z-score of subpopulation abundance vs DMSO median, subpopulation auxotrophic for U; higher = larger share of this subpopulation than in DMSO controls
# Details: 10 µM; 24 h; SM minimal medium; subpopulation (auxotrophy): U
# Experimental: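 Fluorescent four-plasmid SeMeCo (self-establishing metabolically cooperating S. cerevisiae BY4741 community; plasmids pH-mRuby2, pL-mWasabi, pU-eCFP, pM-TagRFP657) was grown 24 h in minimal SM medium with each Selleck FDA-approved drug at 10 µM in 384-well plates. Cells were fixed and imaged by high-content confocal microscopy. For each auxotrophic subpopulation (and the prototroph), a z-score gives the deviation from the DMSO vehicle-control population median.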
row,SMILES,z-score of subpopulation abundance
1,C#C[C@]1(O)C=C[C@H]2[C@@H]3CCC4=CC(=O)CC[C@@H]4[C@H]3CC[C@@]21CC [Gestodene],-0.99
2,CC(C)N(CCC(C(N)=O)(c1ccccc1)c1ccccn1)C(C)C (centres undefined) [Disopyramide],-1.21
3,CN(C)C(=O)Oc1ccc[n+](C)c1 [Pyridostigmine Bromide],0.29
4,COc1ccc2[nH]cc(CCN)c2c1 [5-Methoxytryptamine],1.12
5,CN(C)C(=O)Oc1cccc([N+](C)(C)C)c1 [Neostigmine Bromide],-0.26
6,CN1[C@@H]2CC[C@H]1C[C@@H](OC(=O)[C@H](CO)c1ccccc1)C2 [Hyoscyamine],0.23
7,CC[N+](C)(CC)CCOC(=O)C(O)(c1ccccc1)c1ccccc1 [Methylbenactyzine Bromide],-0.09
8,CCOC(=O)Nc1ccc(NCc2ccc(F)cc2)cc1N [Retigabine 2HCl],-0.66
9,CC[C@H]1CN2CC[C@]3(C(=O)Nc4ccccc43)[C@@H]2C[C@@H]1/C(=C\OC)C(=O)OC [Rhynchophylline],0.63
10,NC(=O)CN1CCCC1=O [Piracetam],-0.08
11,O=C(O[C@H]1C[N+]2(CCCOc3ccccc3)CCC1CC2)C(O)(c1cccs1)c1cccs1 [Aclidinium Bromide],0.94
12,COc1ccc2c3c([nH]c2c1)C(C)=NCC3 [Harmaline],-8.11
13,C[CH2][Hg][S]c1ccccc1C(=O)[O-].[Na+] [Thimerosal],-3.69
14,COC(=O)C1=CCCN(C)C1 [Arecoline HBr],-0.09
15,Nc1ccncc1 [4-Aminopyridine],-0.8
16,CN1c2ccccc2C(NCCCCCCC(=O)O)c2ccc(Cl)cc2S1(=O)=O (centres undefined) [Tianeptine sodium],-0.4
17,O=c1cccc2n1C[C@@H]1CNC[C@H]2C1 [Cytisine],-0.25

row,SMILES,z-score of subpopulation abundance
1,CN1[C@@H]2CC[C@H]1C[C@@H](OC(=O)C(CO)c1ccccc1)C2 (some centres undefined) [Atropine sulfate monohydrate],0.96
2,CNC1CC(N)C(O)C(OC2OC(CO)C(O)C3OC4(OC(C(N)CO)C(O)C(O)C4O)OC23)C1O (centres undefined) [Hygromycin B],0.58
3,CN1[C@@H]2C[C@@H](OC(=O)[C@H](CO)c3ccccc3)C[C@H]1[C@@H]1O[C@@H]12 [Scopolamine HBr],0.09
4,C=CN1CCCC1=O.II [Povidone iodine],0.2
5,C[C@H]1O[C@H](O[C@H]2[C@H](O)[C@@H](O)[C@@H](O)[C@H](O)[C@@H]2O)[C@@H](N)C[C@@H]1NC(=N)C(=O)O [Kasugamycin hydrochloride],-0.23
6,CCN1CC2(OC(=O)c3ccccc3NC(C)=O)CCC(OC)C34C1C(CC23)C1(O)CC(OC)C2CC4C1(O)C2OC (centres undefined) [Lappaconitine],-0.25
7,CN(C)[C@@H]1C(=O)C(C(N)=O)=C(O)[C@@]2(O)C(=O)C3=C(O)c4c(O)cccc4[C@@](C)(O)[C@H]3[C@H](O)[C@@H]12 [Oxytetracycline (Terramycin)],0.03
8,COc1ccc(C(CN(C)C)C2(O)CCCCC2)cc1 (centres undefined) [Venlafaxine HCl],-0.58
9,C[C@@H]1O[C@@H](O[C@H]2C[C@@H](O)[C@]3(CO)[C@H]4[C@H](O)C[C@]5(C)[C@@H](C6=CC(=O)OC6)CC[C@]5(O)[C@@H]4CC[C@]3(O)C2)[C@H](O)[C@H](O)[C@H]1O [Ouabain],0.18
10,CCCN1C[C@H](CSC)C[C@@H]2c3cccc4[nH]cc(c34)C[C@H]21 [Pergolide Mesylate],-0.62
11,Oc1cc(Cl)ccc1Oc1ccc(Cl)cc1Cl [Triclosan],-0.09
12,CC[C@@]1(O)C(=O)OCc2c1cc1n(c2=O)Cc2cc3ccccc3nc2-1 [Camptothecin],-0.45
13,C=CCN1C[C@H](C(=O)N(CCCN(C)C)C(=O)NCC)C[C@@H]2c3cccc4[nH]cc(c34)C[C@H]21 [Cabergoline],1.05
14,CN1[C@@H]2C[C@@H](OC(=O)[C@H](CO)c3ccccc3)C[C@H]1[C@@H]1O[C@@H]12 [Scopolamine HBr trihydrate],0.18
15,NCCc1c[nH]c2ccc(O)cc12 [Serotonin HCl],0.33
16,CC1(C)SC2C(N)C(=O)N2C1C(=O)O (centres undefined) [6-Aminopenicillanic acid],0.1
17,CCOC(=O)Nc1ccc(NCc2ccc(F)cc2)cc1N [Retigabine],-0.91

# Reference: the supplement of paper PMC8975748
